We go through eight molecules from PubChem BioAssay (NCI).

A short description of the test: NCI Yeast Anticancer Drug Screen. Data for the mlh1 strain (AID 171).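 Also: 0% = growth of vehicle-treated control cultures of the same strain.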 To be noted: S. cerevisiae mlh1 strain growth inhibition, stronger effect = higher value. On the procedure: Growth inhibition of yeast strains with defined genetic alterations is measured as a screen for potential anti-cancer activity. Selected strains with alterations in DNA damage repair or cell cycle control were exposed to compounds and growth inhibition was measured relative to vehicle treated controls. The strain used in this assay is mlh1

Compounds without any hit were thinned out: in the full panel of roughly 79,000, 15% have a hit. Calls of active or inactive are those of the source. Rule as the data show it: active = growth inhibition above about 70%; inactive = the rest.

Consider `CCCCCCNCCCNc1c2cc(OC)ccc2nc2cccc([N+](=O)[O-])c12`, for which the growth inhibition by setting is: (at 1.2 µM) 4% (inactive); (at 3.7 µM) 2% (inactive); (at 11.0 µM) 16% (inactive); (at 33.0 µM) 86% (active); (at 100.0 µM) 98% (active).
As to `CCN(CC)CCNc1ccc2nc(C)n3c4ccc(O)cc4c(=O)c1c23`, the growth inhibition is 2% (inactive) (at 1.2 µM); 3% (inactive) (at 3.7 µM); -6% (inactive) (at 11.0 µM); 2% (inactive) (at 33.0 µM); 22% (inactive) (at 100.0 µM).
Regarding `O=C1C=C(NCCc2cc(Br)c(O)c(Br)c2)C(=O)c2ncccc21`, the growth inhibition was 27% (inactive) (at 1.2 µM); 27% (inactive) (at 3.7 µM); 36% (inactive) (at 11.0 µM); 82% (active) (at 33.0 µM); 96% (active) (at 100.0 µM).
As to `Cc1cccc(C)c1NC(=O)C(C#N)C1=C(Cl)C(=O)c2ccccc2C1=O` (stereo not given), the growth inhibition is -4% (inactive) (at 1.2 µM); 78% (active) (at 3.7 µM); 98% (active) (at 11.0 µM); 98% (active) (at 33.0 µM); 98% (active) (at 100.0 µM).
With `O=C(NO)c1coc2ccccc2c1=O`, the growth inhibition (at 1.2 µM) is -1% (inactive); the growth inhibition (at 3.7 µM) was 0% (inactive); the growth inhibition (at 11.0 µM) is -1% (inactive); the growth inhibition (at 33.0 µM) was 1% (inactive); the growth inhibition (at 100.0 µM) is 11% (inactive).
For the molecule `Cn1c(-c2ccc(/C=N\N3CCN(/N=C/c4ccc(-c5c[n+]6ccsc6n5C)cc4)CC3)cc2)c[n+]2ccsc12`, the growth inhibition was 33% (inactive) (at 1.2 µM); 32% (inactive) (at 3.7 µM); 19% (inactive) (at 11.0 µM); 47% (inactive) (at 33.0 µM); 74% (active) (at 100.0 µM).
The like results for `c1cc(-c2sc(-c3ccncc3)c(-c3ccncc3)c2-c2ccncc2)ccn1` were, in that order, 7% (inactive), 4% (inactive), 7% (inactive), 16% (inactive) and 92% (active).
For `CCC(=O)Nc1ccc(N=NN(C)C)cc1`, in that order: -13% (inactive), -10% (inactive), -10% (inactive), 19% (inactive) and 99% (active).
